Inconclusive results are not listed. Active and inactive are the calls of the source. Rule for the calls, unless noted: active = hit-call score of the fitted dose curve at least 0.9, where 1 is the maximum; inactive = score below 0.9.
How the values were obtained:
[1] = molecular target: Paired box protein Pax-6 (Homo sapiens) (UniProt P26367); experiment: ATG_Pax6_CIS: Attagene CIS-FACTORIAL HepG2 Assay for human Paired Box 6 (PAX6) (AID 2282956); settings: HepG2 CIS-FACTORIAL PAX6 reporter transcription, RNA readout; actives raise or lower the signal
Paired box protein Pax-6 (Homo sapiens), sequence (P26367 whole entry, looked up): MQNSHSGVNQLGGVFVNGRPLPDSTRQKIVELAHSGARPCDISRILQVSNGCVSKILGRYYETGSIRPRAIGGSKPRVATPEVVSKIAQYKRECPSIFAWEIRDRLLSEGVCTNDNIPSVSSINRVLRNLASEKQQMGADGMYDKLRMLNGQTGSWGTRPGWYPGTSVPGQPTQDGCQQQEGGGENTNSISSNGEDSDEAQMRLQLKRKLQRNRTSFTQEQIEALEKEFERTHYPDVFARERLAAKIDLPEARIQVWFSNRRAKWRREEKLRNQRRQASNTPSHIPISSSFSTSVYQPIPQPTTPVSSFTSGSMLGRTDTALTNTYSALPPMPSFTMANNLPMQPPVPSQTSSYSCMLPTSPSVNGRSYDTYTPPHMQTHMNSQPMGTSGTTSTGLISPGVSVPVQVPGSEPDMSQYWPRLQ
Procedure, shortened: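 Values derive from bidirectional curve fitting of reporter mRNA signal relative to DMSO. HepG2 cells bearing transfected cis-regulated MRTUs were exposed for 24 h; transcripts were read by RT-PCR and capillary electrophoresis.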

[2] = ATG_RORE_CIS: Attagene CIS-FACTORIAL HepG2 Assay for human RAR-related Orphan Receptor Element (RORE) (AID 2282959); settings: HepG2 Attagene cis-factorial RORE reporter, mRNA; actives raise or lower the signal
Procedure, shortened: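 Readout: fluorescent reporter mRNA by RT-PCR plus capillary electrophoresis, 24 h after dosing transfected HepG2 cells. Endogenous transcription factor activity on a cis promoter element is measured. Gain or loss of signal fitted against DMSO.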

[3] = ATG_Sox_CIS: Attagene CIS-FACTORIAL HepG2 Assay for human SRY-box transcription factor (SOX) (AID 2282960); settings: HepG2 Attagene cis-factorial SOX reporter, mRNA; actives raise or lower the signal
Procedure, shortened: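 Read-out: fluorescent RT-PCR products of SOX1-linked reporter transcripts resolved by capillary electrophoresis, fitted bidirectionally against DMSO. Transiently transfected HepG2 cells, 24 h after chemical exposure, endogenous transcription factor activity.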

[4] = molecular target: Transcription factor Sp1 (Homo sapiens) (UniProt P08047); experiment: ATG_Sp1_CIS: Attagene CIS-FACTORIAL HepG2 Assay for human Specificity Protein 1 (Sp1) (AID 2282961); settings: HepG2 Sp1 cis-reporter transcription, actives raise or lower the signal
Transcription factor Sp1 (Homo sapiens), sequence (P08047 whole entry, looked up): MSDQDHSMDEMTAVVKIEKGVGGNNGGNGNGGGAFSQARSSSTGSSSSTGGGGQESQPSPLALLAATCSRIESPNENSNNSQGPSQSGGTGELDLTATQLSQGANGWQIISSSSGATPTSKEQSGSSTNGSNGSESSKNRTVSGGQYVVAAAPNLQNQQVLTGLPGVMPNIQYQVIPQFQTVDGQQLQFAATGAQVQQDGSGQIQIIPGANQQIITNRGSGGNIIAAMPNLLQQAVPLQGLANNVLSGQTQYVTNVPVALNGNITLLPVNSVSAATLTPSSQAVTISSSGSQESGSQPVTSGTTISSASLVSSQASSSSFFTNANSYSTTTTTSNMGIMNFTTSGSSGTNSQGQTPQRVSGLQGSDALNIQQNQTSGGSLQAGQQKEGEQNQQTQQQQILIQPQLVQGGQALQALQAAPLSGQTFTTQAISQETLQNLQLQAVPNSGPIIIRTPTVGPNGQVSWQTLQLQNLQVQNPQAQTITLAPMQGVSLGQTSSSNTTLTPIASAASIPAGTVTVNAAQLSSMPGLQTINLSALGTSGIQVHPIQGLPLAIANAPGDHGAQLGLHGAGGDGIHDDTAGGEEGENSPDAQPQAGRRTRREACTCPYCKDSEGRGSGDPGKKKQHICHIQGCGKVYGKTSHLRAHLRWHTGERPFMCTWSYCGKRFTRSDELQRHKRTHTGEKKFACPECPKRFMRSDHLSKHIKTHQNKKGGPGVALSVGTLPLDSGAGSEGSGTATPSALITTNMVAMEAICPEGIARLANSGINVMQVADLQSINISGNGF
Procedure, shortened: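 Read-out: fluorescence of 6-FAM-labeled, HpaI-digested RT-PCR products separated by capillary electrophoresis. HepG2 cells carried transfected cis-element reporter units and were exposed to chemicals for 24 h; gain or loss of signal fitted relative to DMSO.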

[5] = ATG_SREBP_CIS: Attagene CIS-FACTORIAL HepG2 Assay for human Sterol Regulatory Element Binding (SREBP) (AID 2282962); settings: HepG2 Attagene cis-factorial SREBP reporter, mRNA; actives raise or lower the signal
Procedure, shortened: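 Values derive from bidirectional curve fitting with DMSO as baseline. The underlying measurement is reporter mRNA from cis-element-regulated units in transiently transfected HepG2, quantified by RT-PCR and capillary electrophoresis after 24 h exposure.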

[6] = molecular target: Signal transducer and activator of transcription 3 (Homo sapiens) (UniProt P40763); experiment: ATG_STAT3_CIS: Attagene CIS-FACTORIAL HepG2 Assay for human Signal Transducer and Activator of Transcription 3 (STAT3) (AID 2282963); settings: HepG2, Attagene cis-factorial STAT3 reporter transcription; actives raise or lower the signal
Signal transducer and activator of transcription 3 (Homo sapiens), sequence (P40763 whole entry, looked up): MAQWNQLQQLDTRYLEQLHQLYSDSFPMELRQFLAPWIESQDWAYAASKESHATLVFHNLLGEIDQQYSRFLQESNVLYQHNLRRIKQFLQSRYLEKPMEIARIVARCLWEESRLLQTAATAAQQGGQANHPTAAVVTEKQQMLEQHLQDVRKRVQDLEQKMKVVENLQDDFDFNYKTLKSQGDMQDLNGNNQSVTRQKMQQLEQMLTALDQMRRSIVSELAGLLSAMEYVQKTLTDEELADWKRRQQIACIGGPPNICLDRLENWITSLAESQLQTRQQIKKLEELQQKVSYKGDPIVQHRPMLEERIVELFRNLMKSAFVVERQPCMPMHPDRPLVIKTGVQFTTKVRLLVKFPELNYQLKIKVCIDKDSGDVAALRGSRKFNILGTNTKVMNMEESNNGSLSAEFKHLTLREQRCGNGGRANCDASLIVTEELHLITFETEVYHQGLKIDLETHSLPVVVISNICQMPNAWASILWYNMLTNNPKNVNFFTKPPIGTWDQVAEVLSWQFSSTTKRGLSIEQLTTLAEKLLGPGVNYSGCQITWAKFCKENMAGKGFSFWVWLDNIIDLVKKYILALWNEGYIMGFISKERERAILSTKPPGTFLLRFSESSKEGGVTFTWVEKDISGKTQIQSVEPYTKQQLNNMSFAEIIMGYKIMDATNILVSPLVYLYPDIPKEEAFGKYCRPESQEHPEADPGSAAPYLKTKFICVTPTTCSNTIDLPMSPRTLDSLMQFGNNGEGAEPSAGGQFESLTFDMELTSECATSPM
Procedure, shortened: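 Cis-factorial format: endogenous transcription factors in HepG2 drive transfected reporter units. After 24 h treatment, reporter RNA was reverse-transcribed, amplified, FAM-labelled and HpaI-digested before CE analysis; activity scored in both directions against DMSO.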

[7] = ATG_TA_CIS: Attagene CIS-FACTORIAL HepG2 Assay for human TA Basal Promoter (AID 2282964); settings: HepG2 Attagene CIS-factorial TA basal promoter reporter; actives raise or lower the signal
Procedure, shortened: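 Transfected HepG2, 24 h compound exposure; RNA → RT-PCR → FAM primer extension → HpaI cut → CE fluorescence. Gain/loss-of-signal fitted against DMSO negative control. Background-control readout.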

[8] = ATG_TCF_b_cat_CIS: Attagene CIS-FACTORIAL HepG2 Assay for human T-Cell-Factor with beta-catenin (TCF/b-cat) (AID 2282965); settings: HepG2 TCF/beta-catenin cis-reporter transcription, actives raise or lower the signal
Procedure, shortened: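 Endogenous TCF/LEF activity read as reporter transcript level via RT-PCR and capillary electrophoresis fluorescence in transfected HepG2, 24 h exposure; gain or loss of signal fitted against DMSO controls.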

[9] = ATG_TAL_CIS: Attagene CIS-FACTORIAL HepG2 Assay for human TAL Basal Promoter (AID 2282966); settings: HepG2 Attagene cis-factorial TAL promoter reporter; actives raise or lower the signal;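 note: background control endpoint measuring basal TAL promoter reporter mRNA not a specific factor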
Procedure, shortened: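 Human hepatoma HepG2 cells, transfected with promoter-regulated reporter units, were treated 24 h. Reporter transcript levels, measured through RT-PCR and capillary electrophoresis, were fitted for gain or loss relative to DMSO.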

[10] = ATG_TGFb_CIS: Attagene CIS-FACTORIAL HepG2 Assay for human Transforming Growth Factor (TGF) (AID 2282967); settings: HepG2 Attagene CIS TGFb reporter, mRNA transcription; actives raise or lower the signal
Procedure, shortened: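 Readout: fluorescently labeled reporter cDNA fragments resolved by capillary electrophoresis after RT-PCR. Transfected HepG2 cells dosed for 24 h; endogenous TF activity at TGFB1-linked cis element; gain or loss fitted relative to DMSO.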

[11] = ATG_VDRE_CIS: Attagene CIS-FACTORIAL HepG2 Assay for human Vitamin D Receptor Element (VDRE) (AID 2282968); settings: HepG2 VDRE cis-reporter transcription, actives raise or lower the signal
Procedure, shortened: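 Measures endogenous factor activity through cis-element-driven reporter transcripts in transiently transfected HepG2. Cells are treated 24 h; reporter mRNA is quantified by RT-PCR and capillary electrophoresis; fitting is bidirectional.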

[12] = molecular target: Nuclear receptor subfamily 1 group I member 3 (Homo sapiens) (UniProt Q14994); experiment: ATG_CAR_TRANS: Attagene TRANS-FACTORIAL HepG2 Assay for human Constitutive Androstane Receptor (CAR) (AID 2282969; active = hit-call score of the fitted dose curve at least 0.9, where 1 is the maximum;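 note: activators raise reporter mRNA above DMSO so AC50 marks induction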); settings: HepG2 Attagene TRANS-FACTORIAL CAR reporter
Nuclear receptor subfamily 1 group I member 3 (Homo sapiens), sequence (Q14994 whole entry, looked up, the tested form may be a part): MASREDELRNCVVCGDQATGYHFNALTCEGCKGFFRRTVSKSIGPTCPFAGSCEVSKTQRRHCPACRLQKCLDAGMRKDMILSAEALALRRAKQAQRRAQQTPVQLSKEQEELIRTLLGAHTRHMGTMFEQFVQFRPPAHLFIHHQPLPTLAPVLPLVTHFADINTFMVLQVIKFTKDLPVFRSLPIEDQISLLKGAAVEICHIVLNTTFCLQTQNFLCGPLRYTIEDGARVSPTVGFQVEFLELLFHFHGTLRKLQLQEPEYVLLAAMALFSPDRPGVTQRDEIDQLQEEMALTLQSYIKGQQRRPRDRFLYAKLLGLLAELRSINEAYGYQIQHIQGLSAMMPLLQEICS
Procedure, shortened: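 Signal is reporter mRNA induction relative to DMSO, measured 24 h after dosing by RT-PCR with fluorescent primer extension and capillary electrophoresis. Human HepG2 liver cells carried transiently transfected chimeric NR-Gal4/GAL4-UAS reporter constructs.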

[13] = molecular target: X-box-binding protein 1 (Homo sapiens) (UniProt P17861); experiment: ATG_Xbp1_CIS: Attagene CIS-FACTORIAL HepG2 Assay for human X-box Binding Protein 1 (XBP1) (AID 2282972); settings: HepG2 XBP1 cis-element reporter, Attagene multiplex; actives raise or lower the signal
X-box-binding protein 1 (Homo sapiens), sequence (P17861 whole entry, looked up): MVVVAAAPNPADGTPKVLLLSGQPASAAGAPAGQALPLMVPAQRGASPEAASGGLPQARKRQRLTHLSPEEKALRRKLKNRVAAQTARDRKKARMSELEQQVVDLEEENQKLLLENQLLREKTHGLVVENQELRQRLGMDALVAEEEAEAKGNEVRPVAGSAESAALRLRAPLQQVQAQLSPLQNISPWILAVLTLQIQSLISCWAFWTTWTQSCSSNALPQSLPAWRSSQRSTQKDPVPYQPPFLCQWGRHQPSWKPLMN
Procedure, shortened: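 Human hepatoma HepG2, cis-element reporter system, 24 h treatment; mRNA quantified by RT-PCR/CE fluorescence; fit relative to DMSO.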

[14] = ATG_M_19_TRANS: Attagene TRANS-FACTORIAL HepG2 Assay for M19 Transcription Factor (Internal Marker) (AID 2282974; active = hit-call score of the fitted dose curve at least 0.9, where 1 is the maximum); settings: HepG2 Attagene TRANS-FACTORIAL M19 internal marker reporter
Procedure, shortened: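 24 h chemical exposure of transiently transfected HepG2 (MRTU library). RNA → oligo(dT) RT → PCR → 6-FAM labelling → HpaI cut → CE fluorescence. Positive-direction fit vs DMSO baseline; background internal-marker readout.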

[15] = molecular target: Estrogen-related receptor gamma (Homo sapiens) (UniProt P62508); experiment: ATG_ERRg_TRANS: Attagene TRANS-FACTORIAL HepG2 Assay for human Estrogen-Related Receptor gamma (ERRg) (AID 2282977; active = hit-call score of the fitted dose curve at least 0.9, where 1 is the maximum;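 note: hits increase reporter signal over DMSO so potencies reflect activators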); settings: HepG2 Attagene TRANS reporter, ERRg transactivation
Estrogen-related receptor gamma (Homo sapiens), sequence (P62508 whole entry, looked up, the tested form may be a part): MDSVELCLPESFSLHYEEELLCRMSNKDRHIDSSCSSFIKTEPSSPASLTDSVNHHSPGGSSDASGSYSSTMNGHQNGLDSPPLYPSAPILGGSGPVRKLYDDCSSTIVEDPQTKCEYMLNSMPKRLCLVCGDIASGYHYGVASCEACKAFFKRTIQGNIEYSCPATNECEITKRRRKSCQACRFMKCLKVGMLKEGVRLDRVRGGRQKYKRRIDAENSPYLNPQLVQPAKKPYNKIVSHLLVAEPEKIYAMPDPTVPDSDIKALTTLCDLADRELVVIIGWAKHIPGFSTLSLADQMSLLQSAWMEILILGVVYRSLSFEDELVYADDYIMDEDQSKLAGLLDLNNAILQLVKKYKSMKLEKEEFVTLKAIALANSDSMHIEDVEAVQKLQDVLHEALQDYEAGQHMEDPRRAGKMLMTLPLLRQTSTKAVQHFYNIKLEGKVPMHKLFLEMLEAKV
Procedure, shortened: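 Readout: fluorescent reporter-mRNA fragments resolved by capillary electrophoresis after RT-PCR and HpaI cut. Cells: transiently transfected HepG2 carrying GAL4-UAS reporters driven by exogenous NR-Gal4 chimeras, dosed 24 h. Activity fitted upward relative to DMSO baseline.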

[16] = ATG_PPRE_CIS: Attagene CIS-FACTORIAL HepG2 Assay for human Peroxisome Proliferator-activated Response Element (PPRE) (AID 2282958); settings: HepG2 PPRE cis-element reporter, Attagene transcription factor profiling; actives raise or lower the signal
Procedure, shortened: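 Read-out: fluorescent reporter mRNA fragments resolved by capillary electrophoresis after RT-PCR. HepG2 cells carried transiently transfected PPRE-driven cis reporter constructs and were dosed for 24 h; gain or loss of signal fitted relative to DMSO.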

[17] = molecular target: Estrogen receptor (Homo sapiens) (UniProt P03372); experiment: ATG_ERa_TRANS: Attagene TRANS-FACTORIAL HepG2 Assay for human Estrogen Receptor alpha (ERa) (AID 2282970; active = hit-call score of the fitted dose curve at least 0.9, where 1 is the maximum); settings: HepG2 Attagene TRANS ERa GAL4 reporter, mRNA
Estrogen receptor (Homo sapiens), sequence (P03372 whole entry, looked up, the tested form may be a part): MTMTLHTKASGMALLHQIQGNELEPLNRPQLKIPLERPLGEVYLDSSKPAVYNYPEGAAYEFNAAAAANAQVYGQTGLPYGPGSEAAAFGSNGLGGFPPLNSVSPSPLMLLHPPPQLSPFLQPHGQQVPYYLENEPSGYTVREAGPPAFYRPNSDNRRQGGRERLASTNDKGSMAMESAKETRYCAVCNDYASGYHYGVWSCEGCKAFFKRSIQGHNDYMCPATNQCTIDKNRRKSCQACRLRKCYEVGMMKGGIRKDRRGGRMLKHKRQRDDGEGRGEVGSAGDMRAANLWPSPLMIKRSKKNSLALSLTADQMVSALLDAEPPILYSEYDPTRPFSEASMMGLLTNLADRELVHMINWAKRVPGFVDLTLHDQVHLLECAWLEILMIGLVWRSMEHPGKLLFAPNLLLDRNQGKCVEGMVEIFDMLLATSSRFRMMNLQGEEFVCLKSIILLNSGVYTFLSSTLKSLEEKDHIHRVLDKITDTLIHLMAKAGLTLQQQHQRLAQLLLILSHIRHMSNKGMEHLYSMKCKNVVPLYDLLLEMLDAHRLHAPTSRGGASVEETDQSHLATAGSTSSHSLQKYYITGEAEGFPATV
Procedure, shortened: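 Signal derives from fluorescence of labelled reporter PCR fragments separated by capillary electrophoresis. HepG2 cells transiently carrying multiple GAL4-UAS reporter units were treated 24 hours, and induction above DMSO baseline was fitted as activity.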

[18] = ATG_GAL4_TRANS: Attagene TRANS-FACTORIAL HepG2 Assay for GAL4 (Internal Marker) (AID 2282976; active = hit-call score of the fitted dose curve at least 0.9, where 1 is the maximum); settings: HepG2 Attagene TRANS GAL4 internal marker reporter
Procedure, shortened: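 Liver HepG2 line bearing multiplexed GAL4-UAS reporter constructs; 24 h chemical treatment. Transcripts were quantified as fluorescent fragments on capillary electrophoresis after RT-PCR and HpaI cut, with activity fitted upward from DMSO.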

[19] = molecular target: Steroid hormone receptor ERR1 (Homo sapiens) (UniProt P11474); experiment: ATG_ERRa_TRANS: Attagene TRANS-FACTORIAL HepG2 Assay for human Estrogen-Related Receptor alpha (ERRa) (AID 2282971; active = hit-call score of the fitted dose curve at least 0.9, where 1 is the maximum); settings: HepG2 Attagene TRANS reporter, ERRa transactivation
Steroid hormone receptor ERR1 (Homo sapiens), sequence (P11474 whole entry, looked up, the tested form may be a part): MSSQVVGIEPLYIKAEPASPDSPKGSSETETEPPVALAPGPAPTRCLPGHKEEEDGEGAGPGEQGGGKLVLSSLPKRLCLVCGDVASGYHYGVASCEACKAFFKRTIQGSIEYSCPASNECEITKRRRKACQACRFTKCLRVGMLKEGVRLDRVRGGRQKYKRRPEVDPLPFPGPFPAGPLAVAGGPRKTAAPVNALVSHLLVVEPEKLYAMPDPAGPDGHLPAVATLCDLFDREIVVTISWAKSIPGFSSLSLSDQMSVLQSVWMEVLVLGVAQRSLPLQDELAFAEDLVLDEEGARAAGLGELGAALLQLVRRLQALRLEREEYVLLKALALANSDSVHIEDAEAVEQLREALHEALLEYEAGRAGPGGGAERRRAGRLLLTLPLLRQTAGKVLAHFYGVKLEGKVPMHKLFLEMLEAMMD
Procedure, shortened: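 Signal gain relative to DMSO for an ERRa-Gal4 chimeric receptor, read as reporter mRNA by RT-PCR/capillary electrophoresis. Human HepG2 liver cells, transient multiplex reporter transfection, 24 h chemical exposure.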

Measured: AC50

c1cc(N(CC2CO2)CC2CO2)ccc1OCC1CO1 (centres undefined)
active: [1] 46.4 µM | [2] 80.6 µM | [3] 58.5 µM | [4] 56.9 µM | [5] 68.3 µM | [8] 12.6 µM | [11] 36.8 µM | [13] 12.9 µM
inactive: [6] | [7] | [9] | [10] | [12] | [14] | [15]

CCCCCCCCCCOC(C)=O
active: [17] 47.2 µM
not listed: [12] | [15] | [19]
inactive: all other assays above

CC(=O)[C@@]1(O)CC[C@H]2[C@@H]3C[C@H](C)C4=CC(=O)C=C[C@]4(C)[C@@]3(F)[C@@H](O)C[C@@]21C
not listed: [2] | [4] | [12] | [15] | [17] | [18] | [19]
inactive: all other assays above

O=P(O)(O)Oc1ccccc1
not listed: [12] | [14] | [15] | [16] | [17] | [18] | [19]
inactive: all other assays above

N=c1ccn2c(n1)O[C@H]1[C@H](O)[C@@H](CO)O[C@H]12
not listed: [7] | [12] | [16] | [17] | [18]
inactive: all other assays above
